Data on 19 compounds can be found in PubChem BioAssay (Tox21).

Test [1] can be described thus: qHTS assay to identify small molecule agonists of the vitamin D receptor (VDR) signaling pathway - cell viability counter screen (AID 743224). Also: series mostly up to about 63 µM; nearly all actives have a fitted effect of over 50% in size. The essentials:
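Plated VDR-bla cells (4 h, 37C) received compound, incubated 16 h, then LiveBLAzer substrate 2 h RT; CellTiter-Glo added afterwards, luminescence read at 30 min.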
On the technique in general: qHTS replaces the single test concentration by a dilution series.

A short description of test [2]: qHTS assay to identify small molecule antagonists of the vitamin D receptor (VDR) signaling pathway - cell viability counter screen (AID 743225). Also: nearly all actives have a fitted effect of over 50% in size. Summed up: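 Same-well multiplex: following 16 h treatment of HEK 293T cells carrying a UAS-driven beta-lactamase reporter with compound and agonist (3 nM final), and a 2 h FRET substrate step, CellTiter-Glo was added and luminescence read after 30 min.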

The nature of test [3]: qHTS assay to identify small molecule agonists of the NFkB signaling pathway (AID 1159509; active = well fitted curve in the direction sought with a large enough effect in the signal ratio in the repeat runs, not every such curve was filed as active; the % refers to the signal ratio; also: series mostly up to about 61 µM). The essentials: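 NFkB-bla ME-180 cells carry a beta-lactamase reporter under an NF-kB response element. They were plated overnight, then exposed to compounds for 5 h at 37 C. Read-out is LiveBLAzer FRET after 1.5 hr at room temperature (405 nm excitation; 460/530 nm emission).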
Test [4] in a line: qHTS assay to identify small molecule agonists of the endoplasmic reticulum stress response signaling pathway (AID 1159516; active = well fitted activation curve with a large enough effect in the signal ratio in the repeat runs, not every such curve was filed as active; the % refers to the signal ratio). The essentials: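 An ESRE-bla HeLa cell assay: compounds were pin-transferred from DMSO onto overnight-plated cells and left 5 hr at 37 C. Substrate was then loaded for 2 hr at room temperature before reading fluorescence at 460 nm and 530 nm.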
Test [5] can be described thus: qHTS assay to identify small molecule antagonists of the retinoid-related orphan receptor gamma (ROR-gamma) signaling pathway - cell viability counter screen (AID 1159520). Also: nearly all actives have a fitted effect of over 50% in size. Summed up: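 Cytotoxicity was read from cellular ATP (CellTiter-Glo luminescence) after 16 hr at 37 C with 1 uM doxycycline induction. The inducer was added 2 hr after compound transfer to Tet-on ROR gamma CHO cells.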

For test [6], the target named is Nuclear receptor ROR-gamma (Homo sapiens) (UniProt P51449). Put plainly: qHTS assay to identify small molecule antagonists of the retinoid-related orphan receptor gamma (ROR-gamma) signaling pathway (AID 1159521; also: top concentration of the series differs between compounds; nearly all actives have a fitted effect of over 50% in size). Summed up: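 Inducible-expression reporter assay: doxycycline (1 uM final) switched on RORγ in CHO cells bearing a ROR response element-luciferase construct, with test compounds present from 2 h beforehand. Decreased luminescence after 16 h defined antagonist activity.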

Test [7] can be described thus: qHTS assay to identify small molecule agonists of the AP-1 signaling pathway - cell viability counter screen (AID 1159525; calls by dose curve; also: nearly all actives have a fitted effect of over 55% in size). Summed up:
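Luminescent ATP readout (Cell Titer Glo, 30 min RT), normalised to DMSO and tetra n-octyl ammonium bromide controls. Cells were ME-180 AP-1-bla in 0.5% dialyzed FBS Opti-MEM, with a 5 h, 37 °C compound exposure.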

The nature of test [8]: qHTS assay to identify small molecule agonists of the AP-1 signaling pathway (AID 1159526; calls by dose curve).
The target in test [9] is Retinoic acid receptor RXR-alpha (Homo sapiens) (UniProt P19793). The test can be described thus: qHTS assay to identify small molecule agonists of the RXR signaling pathway (AID 1159527; calls by dose curve; also: nearly all actives have a fitted effect of over 35% in size; also: potency is read from the fitted curve at half-maximal effect). The essentials:
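Compounds in DMSO were added to RXR-alpha-UAS-bla HEK 293T cells kept in 2% charcoal-stripped serum, and incubated 16 hr at 37 C with 5% CO2. Reporter signal came from a 2 hr B/G FRET substrate step.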

Test [10] in a line: qHTS assay to identify small molecule antagonists of the retinoid acid receptor (RAR) signaling pathway - cell viability counter screen (AID 1159551). Also: nearly all actives have a fitted effect of over 35% in size. Summed up: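 Retinol-stimulated (1 uM final) C3RL4 cells, compound 6 h, 37 C; readout CellTiter-Glo luminescence (ATP) after 30 min RT incubation.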
Test [11] in a line: qHTS assay to identify small molecule antagonists of the retinoic acid receptor (RAR) signaling pathway (AID 1159552; also: nearly all actives have a fitted effect of over 50% in size). The essentials: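 Antagonism of retinol-induced RARE reporter activity was measured in C3RL4 cells. Exposure to compounds and 1 uM final retinol lasted 6 hr at 37 C, with luminescence as endpoint.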
The nature of test [12]: qHTS assay to identify small molecule agonists of the retinoic acid receptor (RAR) signaling pathway (AID 1159553). Summed up:
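Reporter readout comes from luciferase under RARE control in C3RL4 cells; compound exposure lasts 6 hr at 37 C in 5% CO2, and luminescence is recorded following a 30 min room-temperature incubation with reagent.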

A short description of test [13]: qHTS assay to identify small molecule agonists of the RXR signaling pathway - cell viability counter screen (AID 1159529). The essentials: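 Counter screen: CellTiter-Glo luminescence. Cells: RXR-alpha-UAS-bla HEK 293T. Medium: 2% charcoal-stripped FBS. Treatment: 16 h, 37 C. Reagent incubation: 30 min, RT.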
Test [14] in a line: qHTS assay to identify small molecule agonists of the endoplasmic reticulum stress response signaling pathway - cell viability counter screen (AID 1159517; calls by dose curve). Summed up: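 HeLa cells carrying an ESRE-driven beta-lactamase reporter receive compound for 5 hr at 37 C. Cell viability is then gauged with CellTiter-Glo by luminescence, 30 min at room temperature.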

“And” between values parts separate entries of the source, which are not always exact repeats. Equal entries are not always repeated. Records with an inconclusive call do not appear. The source holds several records for some structures; these can differ, active in one and inactive in another. The source made the active and inactive calls. Unless noted, calls follow the shape of the dose curve; as a rule, active = well fitted curve in the direction sought with a large enough effect in the repeat runs; inconclusive = weak or mixed curves; inactive = no such curve, though single readings can be large; an effect the other way counts as inactive or inconclusive.

Retinoic acid receptor RXR-alpha (Homo sapiens), sequence (P19793 whole entry, looked up): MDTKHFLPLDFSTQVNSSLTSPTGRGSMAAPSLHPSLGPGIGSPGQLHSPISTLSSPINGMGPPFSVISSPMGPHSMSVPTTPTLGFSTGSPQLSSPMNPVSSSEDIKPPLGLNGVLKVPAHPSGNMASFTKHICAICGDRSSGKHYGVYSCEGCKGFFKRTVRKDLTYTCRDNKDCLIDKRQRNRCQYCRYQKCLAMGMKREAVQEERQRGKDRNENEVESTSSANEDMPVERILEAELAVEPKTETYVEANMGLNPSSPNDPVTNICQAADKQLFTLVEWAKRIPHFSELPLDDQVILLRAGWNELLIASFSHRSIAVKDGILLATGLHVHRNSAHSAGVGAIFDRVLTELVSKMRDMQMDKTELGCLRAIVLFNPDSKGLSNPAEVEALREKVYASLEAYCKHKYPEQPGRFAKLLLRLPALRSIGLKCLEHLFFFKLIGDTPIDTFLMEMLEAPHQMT

Consider `CC(C)c1cccc(C(C)C)c1`, for which the outcome in [1], in test [2], in test [3], in test [4], in test [5] and in test [7] was inactive. For the same compound, the result in test [10] and in test [11] was inactive. Besides, the Potency result in test [6], in [8], in test [9] and in test [12] was “inactive” throughout.
Turning to `COCCOC(=O)c1ccccc1C(=O)OCCOC`, the compound was classed as inactive in test [1], in test [2], in test [3], in test [4], in [5] and in [7]. Besides, the compound was classed as inactive in test [13] and in test [10]. Further, the Potency result in test [6], in [8], in test [9] and in [12] was “inactive” each time.
In the case of `CC(=O)OCc1ccco1`, the result in [1], in test [2], in [3], in test [4], in [5] and in [7] was inactive. The outcome in test [13], in [10] and in test [11] was inactive. The Potency result in test [6], in test [8], in [9] and in test [12] was “inactive” throughout.
For the compound `CCCCCCCCCCCCCCCCO`, the outcome in test [1], in test [2], in test [3], in test [4], in [5] and in test [7] was inactive. Further, the result in [13] and in test [10] was inactive. Also, the Potency entry in test [6], in test [8], in test [9] and in [12] was “inactive” in each case.
For the compound `CC1(C)S[C@@H]2[C@H](NC(=O)COc3ccccc3)C(=O)N2[C@H]1C(=O)O`, the call in test [1], in test [2], in test [3], in test [5], in test [7] and in [13] was inactive. Besides, the compound was called inactive in test [10]. Further, the Potency entry in test [14], in [6], in [8], in [9] and in test [12] was “inactive” in each case.
With `Nc1nc(N)nc(-c2ccccc2)n1`, the compound was classed as inactive in [1], in test [2], in test [3], in test [4], in [5] and in test [7]. The call in [13] and in test [10] was inactive. Further, the Potency entry in [14], in test [6], in test [8], in test [9] and in [12] was “inactive” each time.
As to `COc1ccc(C)cc1N`, the call in [1], in test [2], in [3], in test [4], in test [5] and in [7] was inactive. Besides, the compound was classed as inactive in [13], in test [10] and in [11]. Besides, the Potency entry in [6], in test [8], in test [9] and in test [12] was “inactive” each time.
As to `Cc1ccc([N+](=O)[O-])cc1S(=O)(=O)O`, the compound was called inactive in [1], in [2], in test [3], in test [4], in test [5] and in test [7]. The compound was called inactive in test [13] and in test [10]. In addition, the Potency entry in [14], in [6], in [8], in [9] and in [12] was “inactive” throughout.
With `C=CC[N+](C)(C)CC=C`, the compound was called inactive in [1], in [2], in test [3], in test [4], in [5] and in [7]. For the same compound, the outcome in test [10] and in test [11] was inactive. Also, the Potency entry in [6], in test [8], in test [9] and in test [12] was “inactive” throughout.
As to `C[Si]1(C)O[Si](C)(C)O[Si](C)(C)O[Si](C)(C)O1`, the result in [1], in test [2], in test [3], in test [4], in [5] and in test [7] was inactive. In test [10], the outcome was inactive. Besides, the Potency entry in [6], in [8] and in test [9] was “inactive” in each case.
`COc1ccc(N)c(C)c1`: the result in test [1], in test [2], in [3], in test [4], in [5] and in test [7] was inactive. For the same compound, the compound was called inactive in test [13] and in test [10]. Further, the Potency result in [14], in test [6], in [8] and in test [9] was “inactive” throughout.
With `CSc1ccc(Cl)cc1`, the call in [1], in test [2], in test [3], in test [4], in [5] and in test [7] was inactive. Further, the outcome in test [13], in [10] and in test [11] was inactive. In addition, the Potency result in test [14], in test [6], in [8], in [9] and in [12] was “inactive” each time.
For the compound `C=C(C)[C@H]1CC=C(C)C(=O)C1`, the call in test [1], in test [2], in test [3], in test [5], in [7] and in test [10] was inactive. Moreover, the Potency result in test [14], in [6], in test [8] and in test [9] was “inactive” in each case.
For the compound `C=CCc1ccc(OC)c(OC)c1`, the result in test [1], in test [2], in [3], in test [4], in test [5] and in test [7] was inactive. Besides, the outcome in [13] and in test [10] was inactive. Moreover, the Potency result in test [14], in test [6] and in test [8] was “inactive” throughout. Further, in test [9], the Potency result was “inactive and 7.76 µM (active)”.
Consider `O=[N+]([O-])c1ccc2nc[nH]c2c1`, for which the compound was called inactive in test [1], in [2], in test [3], in test [4], in test [5] and in test [7]. The result in [13] and in test [10] was inactive. In addition, the Potency result in test [14], in test [6], in [8] and in test [9] was “inactive” each time.
For the compound `CC(=O)OCCOC(C)=O`, the result in test [1], in test [2], in [3], in [5], in test [7] and in test [13] was inactive. Besides, the result in test [10] was inactive. The Potency entry in test [6], in [8] and in [9] was “inactive” each time.
`CC(C)=CCl`: the call in [1], in test [2], in test [3], in test [5], in test [7] and in test [13] was inactive. Besides, the compound was called inactive in test [10]. Moreover, the Potency result in test [14], in test [6], in [8], in [9] and in test [12] was “inactive” in each case.
For `CCCCCC(=O)O`, the call in [1], in test [2], in [3], in test [4], in test [5] and in test [7] was inactive. The compound was called inactive in test [10] and in [11]. The Potency result in test [14], in test [6], in [8], in test [9] and in test [12] was “inactive” each time.
As to `c1ccc2c(c1)Cc1ccccc1-2`, the result in test [1], in [2], in test [3], in test [4], in test [5] and in test [7] was inactive. Further, the outcome in test [10] was inactive. Also, the Potency result in [6], in [8], in [9] and in test [12] was “inactive” each time.
